# Pf growth 48h: inhibits P. falciparum growth in the first generation, 48 h; P. falciparum luciferase growth in erythrocytes, 48 h; Potency, µM (series often up to 28.7 µM), without a hit: top-dose activity change, negative = inhibition, most hits filed as inhibitors; 310,000 tested, 5.9% active; AID 504832; also: potency is read from the fitted curve at half-maximal effect; % is scaled to controls: 0 for no effect and ±100 for the full control effect
#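 Read-out is firefly luciferase luminescence from an integrated reporter in P. falciparum, so falling signal marks reduced parasite growth. Infected erythrocytes were at 2% hematocrit and 0.1% parasitemia (final) in Albumax-supplemented RPMI 1640.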
# HCV inh: blocks hepatitis C virus | 340,000 tested, 3.4% active | Huh7.5.1 HCVcc-Cre infection, luciferase reporter, 44 h | Potency, µM (highest dose often 41.8 µM), without a hit: at the highest dose activity change, negative = inhibition, actives largely listed as inhibitors; also: potency is read from the fitted curve at half-maximal effect; % is scaled to controls: 0 for no effect and ±100 for the full control effect
#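 Reporter virus HCVcc-Cre (~0.5 moi) infects cells exposed to compound; seeding density 1,000 cells/well with 4 h settling beforehand. Luminescence, 15 sec read, taken 44 h post-infection following a 15 min RT substrate incubation.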
# CHX counter: counter-screen for Shiga toxin inhibitors: cycloheximide protein synthesis inhibition; cell reporter, cycloheximide protein synthesis inhibition counterscreen; max response, %; 300,000 tested, 12% active; AID 2314; in the data active = max response mostly above about 13%, no sharp cut-off; inactive = mostly below about 14%; also: read at 38.3 µM for the half of the compounds with a filed dose; 0% is about no effect
# Shiga inhibitor: Shiga toxin inhibition | Vero cells, Shiga toxin protein synthesis inhibition reporter | inhibition, % at 38.7 µM | 290,000 tested, 9.2% active; in the data active = inhibition mostly above about 28%, no sharp cut-off; inactive = mostly below about 43%; also: 0% is about no effect
# Pf growth 96h: P. falciparum growth inhibition at 96 hours | P. falciparum luciferase reporter growth, 96 h | Potency, µM (top dose mostly 28.7 µM), for the others: at the top dose activity change, negative = inhibition, most hits filed as inhibitors | 320,000 tested, 6.9% active | AID 504834; also: potency is read from the fitted curve at half-maximal effect; % is scaled to controls: 0 for no effect and ±100 for the full control effect
#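 Cell-based qHTS: luciferase-tagged P. falciparum in erythrocytes (2% hematocrit, 0.05% parasitemia final) incubated with compounds for 96 hours, 37 C, 5% CO2; luciferase detection reagent then added and luminescence measured.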
# HCMV inh: inhibitors of human cytomegalovirus; HFF cells, HCMV-luciferase reporter, 72 h; stronger effect = lower value; activity change, negative = inhibition, % at 57.5 µM; 410,000 tested, 4.5% active; in the data active = activity change below about -60%; inconclusive = no clear call, values can overlap the other calls; inactive = above about -39%; also: % is scaled to controls: 0 for no effect and ±100 for the full control effect
#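 Compounds were evaluated in HFFs infected with an HCMV luciferase reporter virus (MOI 1 PFU/cell). Luciferase in lysates collected 72 h post infection served as the replication measure.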
# Numbers without * were called inactive; ? = inconclusive; / = not tested or not shown; + = active, no number. Most compounds without a hit are left out; they make up all but 21% or so of the library. Unless noted, calls follow the shape of the dose curve; as a rule, active = well fitted inhibition curve with a large enough effect; inconclusive = small, poorly fitted or top-dose-only effect, or another doubt; inactive = no such curve, though single readings can be large or run the other way.
SMILES,Pf growth 48h,HCV inh,CHX counter,Shiga inhibitor,Pf growth 96h,HCMV inh
COc1cc(/C=N/NC(=O)NC2CCCCC2)ccc1O,3%,51%,14*,43*,26%,23
O=[N+]([O-])c1cccc(-c2n[nH]c(=S)n2-c2ccc(Br)cc2)c1,0%,24%,-4,-9,0%,-28
O=C(O)c1cccc(-c2noc(-c3ccccc3F)n2)c1,0.3µM*,/,/,/,?,/
O=C(Nc1cc(F)ccc1F)C1COc2ccccc2C1 (stereo unspecified),/,/,/,/,/,12
Cc1ccc(-c2csc(N(Cc3ccccc3)C(=O)COc3ccccc3)n2)cc1,41%,16%,0,-11,42%,20
COc1cccc(N2CCN(C(=O)c3cccn3-c3nnc(N4CCCC4)s3)CC2)c1,/,/,/,/,/,0
CC(C)(C)OC(=O)N1CCC[C@H]1C(=O)NCc1ccc(F)cc1F,/,/,/,/,/,1
CCCC(=O)NC(c1ccc(N(C)C)cc1)c1ccc2cccnc2c1O (stereo unspecified),6.6µM*,3.2µM*,6,9,-22%,-98*
COc1ccc(/C(N)=N/OC(=O)c2cc(-c3ccccc3)nc3ccccc23)cc1,33%,-17%,0,-24,98%,4
O=[N+]([O-])c1ccc(Sc2cccc[n+]2[O-])c2nonc12,2.9µM*,10µM*,3,-2,0.83µM*,-106*
Cc1ccsc1C(=O)Nc1nnc(-c2ccco2)o1,?,-13%,18*,14,-11%,-26
CCCCOc1cccc(OCCCC)c1C(=O)Nc1cc(C)on1,2.1µM*,?,0,-9,25%,?
COc1ccc(S(=O)(=O)Nc2ccccc2C(=O)Nc2nc(-c3ccc(F)cc3)cs2)cc1OC,3.3µM*,?,1,4,?,-76*
O=C(c1ccco1)N1CCC(c2nc3ccccc3[nH]2)CC1,23%,-18%,/,/,1%,-15
CCCc1nn2c(=O)cc(COC(=O)c3cccc(NC(=O)CCc4ccccc4)c3)nc2s1,/,/,/,/,/,-22
COc1ccc(-c2cc(C(=O)Oc3cccc(C)c3)c3ccccc3n2)cc1,/,/,/,/,/,10
O=C(O)c1cccc2c1-c1ccc([N+](=O)[O-])cc1C2=O,/,27%,/,/,/,22
COc1ccc(-c2ccc(C(=O)Nc3ccc4c(c3)OCO4)c3occc23)c(C)c1,/,/,/,/,/,31
O=C(NCCc1cnn(-c2ccccc2)c1)c1cc(COc2c(F)cccc2F)on1,?,?,27*,68*,?,?
CC(=O)Nc1nnc(SCc2ccccc2F)s1,73%,7%,24*,44*,/,57
CC(C)Oc1ccc(OCCCN2CCCCCC2)cc1,-14%,-26%,-3,-28,/,24
O=C(NC(=S)NC1CCCCC1)c1ccccc1,?,4%,48*,99*,?,-98*
Cc1ccc(NC(=S)NC(=O)C2CC2)cc1Cl,-26%,-10%,28*,53*,9.3µM*,27
O=C(NCc1c(F)cccc1F)c1cc(COc2c(F)cccc2F)on1,30%,-5%,26*,97*,?,-23
COc1ccccc1C(=O)NCC(=O)N/N=C/c1cc(Br)ccc1OCc1ccccc1,-8%,10µM*,10,20,112%,?
SMILES,Pf growth 48h,HCV inh,CHX counter,Shiga inhibitor,Pf growth 96h,HCMV inh
CCOc1ccc(-n2c(=O)c3sccc3n(Cc3ccc(C)cc3)c2=O)cc1,16%,5%,-2,-5,?,-31
Cc1cc(C(=O)N/N=C/c2ccc([N+](=O)[O-])s2)n[nH]1,?,10µM*,17*,28,2.1µM*,-91*
Cc1ccc(NC2c3ccccc3C(=O)N2c2cccnc2)cc1 (stereo unspecified),-12%,12%,1,1,?,-6
O=C(/C=C/c1cccc([N+](=O)[O-])c1)OCC1CCCO1 (stereo unspecified),0%,2%,11*,26*,5%,10
COc1cccc(NC(=O)CSc2nc3ccc(NC(=O)c4ccco4)cc3s2)c1,/,/,/,/,/,-35
Cc1ccc2ncc(C(=O)c3ccc(C)c(C)c3)c(S(=O)(=O)c3ccc(F)cc3)c2c1,/,/,/,/,/,-74*
CN(C)c1ccc(-c2nc3ccccc3c(=O)[nH]2)cc1,-14%,-4%,36*,37*,67%,2
Cc1csc(NC(=O)c2cc3c(s2)-c2ccccc2OC3)n1,?,11µM*,59*,+,134%,18
COc1cccc(C(=O)N2c3ccccc3Sc3ccccc32)c1,10µM*,?,-2,13,102%,-34
C#CCN(C[C@@H]1[C@@H](OC(=O)NC2CCCC2)[C@@H](OC(=O)NC2CCCC2)Cn2c(=O)ccc(=O)n21)S(=O)(=O)c1ccc(C)cc1,/,/,/,/,/,-101*
C/C=C/c1ccc(OCC(=O)Nc2cc(OC)c(OC)c(OC)c2)c(OC)c1,-16%,?,-2,-7,?,-29
Nn1c(SCC(=O)Nc2cc(C(F)(F)F)ccc2Cl)nncc1=O,12µM*,-27%,6,-2,?,-37
Cc1nc2c(c(C)nn2C(C)(C)C)c(C)c1CCC(=O)Nc1ccc(F)cc1,/,/,/,/,/,-11
Cc1ccc(N2CC(NC(=O)C(=O)c3c[nH]c4ccccc34)CC2=O)cc1 (stereo unspecified),/,/,/,/,/,-11
Cc1ccc(CCNC(=O)c2cc3sccc3n2Cc2ccc(F)cc2)cc1,/,/,/,/,/,-14
O=C(OCC(=O)c1c[nH]c2ccccc12)c1cncc(Br)c1,/,6%,/,/,/,13
CCCCCCCCCCCCCCCCCCO,0%,/,-1,-2,12%,/
OCCCNc1c2c(nc3cc(-c4ccc(Cl)cc4)nn13)CCC2,?,?,5.9*,40*,?,15
CCCc1cc(=O)[nH]c(SCCc2ccccc2)n1,17%,0%,12*,30,9.3µM*,34
Cc1nc2ccccc2c(=O)n1CCc1ccc(O)cc1,4%,2%,12,-5,-4%,63
CCOc1ccc(NC(=O)c2cccc(-n3cnnn3)c2)cc1,5%,-8%,0,3,-20%,0
Cc1c(C(=O)NCCC2=CCCCC2)oc2ccc(S(=O)(=O)N3CCC4(CC3)OCCO4)cc12,?,13µM*,1,-9,-28%,-27
CCn1cnc2c1c(=O)n(CC(=O)NCC(C)C)c(=O)n2Cc1ccccc1,-21%,-21%,-3,-4,?,64
Cc1ccc(C(=O)C[n+]2cccc3cc(C)ccc32)cc1,?,-16%,-2,-15,101%,-32
Cc1nn(-c2nc3ccccc3s2)c(N)c1Sc1ccc(F)cc1,99%,-24%,20*,48*,?,15
C[C@]12CC[C@H](O)CC1=CC[C@@H]1[C@@H]2CC[C@]2(C)C(=O)CC[C@@H]12,/,2%,/,/,/,-33

# Compound activity from PubChem BioAssay.
